Data published in PubChem BioAssay AID1159580 (chemical genetic matrix, 2015).
Values joined by “and” are separate entries in the source; they are usually repeats but may differ in a detail not shown here. Equal entries are not always repeated. Among all 5,500 compounds or so, about 2,000 (36%) were called active. About 18% were inconclusive and are not listed. Rule as the data show it: active = normalized growth mostly below about 0.91 (no sharp cut-off); inconclusive = no clear call, values can overlap the other calls; inactive = mostly above about 0.92. This is one part of the list.

Assay: chemical genetic growth profiling, strain panel (AID 1159580);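 also: tested at 20 µM; growth read once vehicle control cultures reached saturation at 30 °C; 1 = growth at the plate median or of vehicle wells; lower values mean less growth of the strain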
Details: S. cerevisiae deletion strains, growth OD

Measured: normalized growth

c1ccc2c(c1)CN1CCCC1=N2
active: locus YBR021W, strain FUR4, stronger effect = lower value 1.19 [resistant]
inactive: locus YAL021C, strain ccr4, stronger effect = lower value 0.998 | locus YAL026C, strain drs2, stronger effect = lower value 1 | locus YAL030W, strain snc1, stronger effect = lower value 1 | locus YBL061C, strain skt5, stronger effect = lower value 0.999 | locus YBR009C, strain hhf1, stronger effect = lower value 0.987 | locus YBR023C, strain chs3, stronger effect = lower value 1 | locus YBR171W, strain sec66, stronger effect = lower value 1 | locus YBR229C, strain ROT2, stronger effect = lower value 1.01 | locus YBR231C, strain swc5, stronger effect = lower value 0.997 | locus YBR279W, strain paf1, stronger effect = lower value 0.996 | locus YCL011C, strain gbp2, stronger effect = lower value 1.01 | locus YCL016C, strain dcc1, stronger effect = lower value 0.997 | locus YCL029C, strain bik1, stronger effect = lower value 0.972 | locus YCL061C, strain MRC1, stronger effect = lower value 1.01 | locus YCL069W, strain vba3, stronger effect = lower value 1 | locus YCR088W, strain abp1, stronger effect = lower value 0.998 | locus YDL005C, strain med2, stronger effect = lower value 0.993 | locus YDL035C, strain GPR1, stronger effect = lower value 1.03 | locus YDL040C, strain nat1, stronger effect = lower value 1 | locus YDL074C, strain BRE1, stronger effect = lower value 1.01 | locus YDL101C, strain DUN1, stronger effect = lower value 0.99 | locus YDL134C, strain PPH21, stronger effect = lower value 1.01 | locus YDL185W, strain tfp1, stronger effect = lower value 0.971 | locus YDL192W, strain arf1, stronger effect = lower value 0.985 | locus YDR001C, strain nth1, stronger effect = lower value 0.992 | locus YDR069C, strain doa4, stronger effect = lower value 1 | locus YDR101C, strain arx1, stronger effect = lower value 0.978 | locus YDR137W, strain rgp1, stronger effect = lower value 1.01 | locus YDR150W, strain NUM1, stronger effect = lower value 0.998 | locus YDR159W, strain sac3, stronger effect = lower value 0.991 | locus YDR162C, strain NBP2, stronger effect = lower value 1.02 | locus YDR195W, strain ref2 0.968 | locus YDR297W, strain sur2, stronger effect = lower value 1 | locus YDR318W, strain mcm21, stronger effect = lower value 0.988 | locus YDR334W, strain swr1, stronger effect = lower value 0.999 | locus YDR335W, strain msn5, stronger effect = lower value 1.01 | locus YDR388W, stronger effect = lower value 0.989 | locus YDR392W, strain spt3, stronger effect = lower value 0.919 | locus YDR502C, strain sam2, stronger effect = lower value 0.988 | locus YEL003W, strain gim4, stronger effect = lower value 0.999 | locus YEL037C, strain rad23, stronger effect = lower value 0.999 | locus YEL061C, strain CIN8 (second series), stronger effect = lower value 0.996 | locus YEL061C, strain CIN8, stronger effect = lower value 1 | locus YER015W, strain faa2, stronger effect = lower value 0.998 | locus YER016W, strain bim1, stronger effect = lower value 1 | locus YER110C, stronger effect = lower value 0.967 | locus YER111C, strain swi4, stronger effect = lower value 1 | locus YER155C, strain BEM2 (second series), stronger effect = lower value 1 | locus YER155C, strain BEM2, stronger effect = lower value 0.993 | locus YER167W, strain BCK2, stronger effect = lower value 1 | locus YFR010W, strain ubp6, stronger effect = lower value 1 | locus YGL078C, strain dbp3, stronger effect = lower value 0.993 | locus YGL086W, strain mad1, stronger effect = lower value 0.967 | locus YGL167C, strain pmr1, stronger effect = lower value 0.995 | locus YGL173C, strain kem1, stronger effect = lower value 0.997 | locus YGL227W, strain vid30, stronger effect = lower value 0.993 | locus YGL240W, strain doc1, stronger effect = lower value 1.01 | locus YGL248W, strain PDE1, stronger effect = lower value 1 | locus YGL253W, strain hxk2, stronger effect = lower value 1 | locus YGR078C, strain PAC10, stronger effect = lower value 1.01 | locus YGR135W, strain pre9, stronger effect = lower value 0.998 | locus YGR229C, strain SMI1, stronger effect = lower value 1.03 | locus YGR252W, strain gcn5, stronger effect = lower value 1.1 | locus YHR013C, strain ard1, stronger effect = lower value 0.983 | locus YHR027C, strain rpn1, stronger effect = lower value 1.01 | locus YHR030C, strain SLT2, stronger effect = lower value 1.01 and 0.994 | locus YHR079C, strain IRE1 (second series), stronger effect = lower value 0.97 | locus YHR079C, strain IRE1, stronger effect = lower value 1.02 | locus YHR094C, strain hxt1, stronger effect = lower value 0.991 | locus YHR129C, strain ARP1, stronger effect = lower value 0.995 | locus YHR142W, strain chs7, stronger effect = lower value 1.01 | locus YHR200W, strain rpn10, stronger effect = lower value 0.979 | locus YIL066C, strain RNR3, stronger effect = lower value 1.01 | locus YIL073C, strain SPO22, stronger effect = lower value 0.906 | locus YIL125W, strain kgd1, stronger effect = lower value 0.989 | locus YIR030C, strain dcg1, stronger effect = lower value 0.985 | locus YJL092W, strain hpr5, stronger effect = lower value 0.995 | locus YJL095W, strain BCK1 (second series), stronger effect = lower value 1 | locus YJL095W, strain BCK1, stronger effect = lower value 1 and 0.988 | locus YJL115W, strain asf1, stronger effect = lower value 1 | locus YJL129C, strain trk1, stronger effect = lower value 1.01 | locus YJL134W, strain LCB3, stronger effect = lower value 1.01 | locus YJL154C, strain vps35, stronger effect = lower value 0.996 | locus YJL164C, strain tpk1, stronger effect = lower value 1.01 | locus YJL166W, strain qcr8, stronger effect = lower value 1 | locus YJL168C, strain set2, stronger effect = lower value 0.98 | locus YJL187C, strain SWE1 (second series), stronger effect = lower value 0.99 | locus YJL187C, strain SWE1, stronger effect = lower value 1 | locus YJR043C, strain POL32, stronger effect = lower value 1.06 | locus YJR066W, strain TOR1, stronger effect = lower value 0.989 | locus YKL009W, strain mrt4, stronger effect = lower value 0.955 | locus YKL068W, stronger effect = lower value 0.984 | locus YKL085W, strain MDH1 (second series), stronger effect = lower value 0.981 | locus YKL085W, strain MDH1, stronger effect = lower value 0.981 | locus YKL160W, strain elf1, stronger effect = lower value 1 | locus YKL190W, strain CNB1, stronger effect = lower value 1.01 | locus YKR001C, strain vps1, stronger effect = lower value 0.98 | locus YKR026C, strain gcn3, stronger effect = lower value 0.992 | locus YKR091W, strain srl3, stronger effect = lower value 0.994 | locus YLL001W, strain dnm1, stronger effect = lower value 0.988 | locus YLL026W, stronger effect = lower value 0.996 | locus YLL041C, strain sdh2, stronger effect = lower value 0.996 | locus YLR027C, strain aat2, stronger effect = lower value 1.01 | locus YLR039C, strain RIC1, stronger effect = lower value 1.01 | locus YLR058C, strain SHM2, stronger effect = lower value 1 | locus YLR102C, strain apc9, stronger effect = lower value 0.981 | locus YLR113W, strain HOG1, stronger effect = lower value 0.973 | locus YLR221C, strain rsa3, stronger effect = lower value 0.999 | locus YLR258W, strain gsy2, stronger effect = lower value 1 | locus YLR262C, strain YPT6 (second series), stronger effect = lower value 1.02 | locus YLR262C, strain YPT6, stronger effect = lower value 1.04 | locus YLR268W, strain sec22, stronger effect = lower value 0.951 | locus YLR320W, strain mms22, stronger effect = lower value 1.01 | locus YLR330W, strain CHS5, stronger effect = lower value 0.996 | locus YLR342W, strain FKS1 (second series), stronger effect = lower value 1.08 | locus YLR342W, strain FKS1, stronger effect = lower value 1.01 | locus YLR357W, strain rsc2, stronger effect = lower value 0.991 | locus YLR370C, strain arc18, stronger effect = lower value 1.01 | locus YLR371W, strain rom2, stronger effect = lower value 0.965 | locus YLR384C, strain iki3, stronger effect = lower value 0.988 | locus YLR418C, strain cdc73, stronger effect = lower value 1 | locus YML016C, strain PPZ1, stronger effect = lower value 1 | locus YML032C, strain rad52, stronger effect = lower value 1.01 | locus YML120C, strain ndi1, stronger effect = lower value 1.01 | locus YML124C, strain tub3, stronger effect = lower value 1 | locus YMR058W, strain fet3, stronger effect = lower value 1 | locus YMR078C, strain ctf18, stronger effect = lower value 0.959 | locus YMR125W, strain sto1, stronger effect = lower value 1.01 | locus YMR129W, stronger effect = lower value 0.976 | locus YMR205C, strain PFK2, stronger effect = lower value 0.99 | locus YMR223W, strain ubp8, stronger effect = lower value 0.992 | locus YMR231W, strain pep5, stronger effect = lower value 0.996 | locus YMR263W, strain SAP30, stronger effect = lower value 0.991 | locus YMR307W, strain GAS1, stronger effect = lower value 1.21 | locus YNL067W, strain RPL9B, stronger effect = lower value 0.979 | locus YNL071W, strain lat1, stronger effect = lower value 1.01 | locus YNL153C, strain GIM3, stronger effect = lower value 1 | locus YNL183C, strain NPR1, stronger effect = lower value 0.967 | locus YNL209W, strain ssb2, stronger effect = lower value 1 | locus YNL233W, strain BNI4, stronger effect = lower value 1 | locus YNL248C, strain rpa49, stronger effect = lower value 1.01 | locus YNL250W, strain rad50, stronger effect = lower value 0.937 | locus YNL271C, strain bni1, stronger effect = lower value 0.989 | locus YNL298W, strain CLA4, stronger effect = lower value 0.996 | locus YNL307C, strain MCK1, stronger effect = lower value 0.972 | locus YNL322C, strain KRE1 (second series), stronger effect = lower value 1 | locus YNR049C, strain mso1, stronger effect = lower value 1 | locus YNR052C, strain pop2, stronger effect = lower value 0.992 | locus YOL006C, strain TOP1, stronger effect = lower value 0.918 | locus YOL012C, strain htz1 0.782 | locus YOL147C, strain pex11, stronger effect = lower value 0.995 | locus YOR001W, strain rrp6, stronger effect = lower value 1 | locus YOR061W, strain CKA2, stronger effect = lower value 0.998 | locus YOR069W, strain VPS5, stronger effect = lower value 0.998 | locus YOR070C, strain gyp1, stronger effect = lower value 0.993 | locus YOR080W, strain dia2, stronger effect = lower value 0.992 | locus YOR083W, strain WHI5, stronger effect = lower value 1 | locus YOR106W, strain vam3, stronger effect = lower value 1.02 | locus YOR136W, strain idh2, stronger effect = lower value 0.976 | locus YOR144C, strain elg1, stronger effect = lower value 1.01 | locus YOR184W, strain ser1, stronger effect = lower value 0.992 | locus YOR231W, strain MKK1, stronger effect = lower value 1.02 | locus YOR265W, strain rbl2, stronger effect = lower value 1.01 | locus YOR270C, strain vph1, stronger effect = lower value 1.02 | locus YOR290C, strain snf2, stronger effect = lower value 0.955 | locus YOR316C, strain cot1, stronger effect = lower value 0.98 | locus YPL051W, strain arl3, stronger effect = lower value 1.01 | locus YPL055C, strain LGE1, stronger effect = lower value 1 | locus YPL078C, strain atp4, stronger effect = lower value 1.01 | locus YPL106C, strain sse1, stronger effect = lower value 1.02 | locus YPL240C, strain hsp82, stronger effect = lower value 0.992 | locus YPL256C, strain CLN2, stronger effect = lower value 1 | locus YPR119W, strain clb2, stronger effect = lower value 0.966 | locus YPR141C, strain kar3, stronger effect = lower value 0.969 | locus YPR163C, strain tif3, stronger effect = lower value 0.997 | locus YPR167C, strain met16, stronger effect = lower value 0.976 | strain wtn01, stronger effect = lower value 0.957
